# Screens as filed in PubChem BioAssay.
# In the library only some 3.7% were active in any assay of this set; here they are far more common.
# Ecoli rRNA inh: selective bacterial rRNA inhibition in E. coli; E. coli WT GFP vs humanized-ribosome RFP mutants, fluorescence, 24 h; stronger effect = lower value; DMSO median 0, no signal -100; GFP signal change (wild-type ribosome), % (test concentration not listed); hit rate 1.6% among 350,000; AID 720706;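 active = significant combined selectivity score with lowered wild-type GFP, culture density cut under 30%, mutant RFP and density less affected; inactive = any of these conditions unmet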
# MITF TRPM1 HTS: MITF TRPM1 promoter activation in melanoma cells. SK-MEL-5 TRPM1-promoter luciferase, 24 h; % of positive control, neutral wells = 0. activation, % at 12.5 µM. hit rate 0.75% among 300,000. AID 588334;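 active = mean activation of at least 80% with every replicate also reaching 80%; inconclusive = mean reaches 80% but some replicate falls short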;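 also: 0% = neutral control wells and 100% = parthenolide positive control wells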
# esBAF inh: inhibitors of esBAF chromatin remodeling in mouse ES cells; reporter increase, % at 12.5 µM; Bmi1-luciferase knock-in reporter, 24 h; 100% = twice the neutral-well signal; hit rate 2% among 350,000; in the data active = activation above about 40%; inconclusive = no clear call, values can overlap the other calls;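 also: 0% = median of the plate's neutral control wells and 100% = double that signal; a rise in the Bmi1 reporter signal indicates esBAF inhibition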
# Wnt bcat act: activators of Wnt/beta-catenin signaling; Wnt/beta-catenin reporter cell assay, activator, plate reader; hit rate 1.2% among 300,000; activation, % at 9.35 µM; in the data active = activation above about 30%, passing the limit was not always enough; inconclusive = no clear call, values can overlap the other calls;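 also: 0% = neutral control wells and 100% = positive control wells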
# MLL AF4-AF9 inh: blocks AF4 peptide binding to human AF9. inhibition, % at 10 µM. hit rate 0.47% among 350,000. P42568. AID 651704. AlphaScreen, biotin-AF4 peptide binding to FLAG-AF9;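 active = every replicate reaching a set inhibition limit, whatever the replicate mean, cut at about 25% in these data; inconclusive = mean inhibition reaches that limit but some replicates miss it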;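 also: 0% = plate neutral control median and 100% = total signal loss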
# Target sequence (P42568 whole entry, looked up): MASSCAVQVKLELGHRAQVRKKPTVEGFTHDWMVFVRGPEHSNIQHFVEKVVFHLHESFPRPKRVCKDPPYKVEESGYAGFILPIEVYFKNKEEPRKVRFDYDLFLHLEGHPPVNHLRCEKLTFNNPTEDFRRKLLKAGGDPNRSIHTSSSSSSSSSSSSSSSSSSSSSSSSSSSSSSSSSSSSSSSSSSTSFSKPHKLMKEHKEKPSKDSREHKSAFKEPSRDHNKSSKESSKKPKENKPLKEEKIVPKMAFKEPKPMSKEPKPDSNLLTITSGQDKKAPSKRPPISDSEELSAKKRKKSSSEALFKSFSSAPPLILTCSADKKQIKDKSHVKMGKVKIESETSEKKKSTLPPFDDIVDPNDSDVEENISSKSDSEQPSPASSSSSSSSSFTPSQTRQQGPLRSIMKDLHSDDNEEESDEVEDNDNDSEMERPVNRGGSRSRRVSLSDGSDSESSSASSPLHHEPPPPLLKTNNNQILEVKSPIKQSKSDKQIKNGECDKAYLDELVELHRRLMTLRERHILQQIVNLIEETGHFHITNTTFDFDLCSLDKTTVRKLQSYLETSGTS
# * = called active by the depositor; u = inconclusive; x = no result shown.
SMILES,Ecoli rRNA inh,MITF TRPM1 HTS,esBAF inh,Wnt bcat act,MLL AF4-AF9 inh
O=[N+]([O-])c1ccc2nc(-c3ccccc3)[nH]c2c1,15,103*,x,68*,6
Oc1ccc(-c2nnc(SCc3ccccc3)o2)cc1,-5,114*,49*,17,-8
CC(C)(C)c1ccc(/C=C/C(=O)Nc2nncs2)cc1,x,89*,26,26,-2
O=C1CN(/N=C/c2ccc([N+](=O)[O-])o2)C(=O)N1,10,x,2,2,25*
COc1ccccc1/C=C/C(=O)Nc1nc(N)n(-c2ccccc2)n1,-25*,4,3,0,0
Cc1cccn2c(=O)nc(SCC(=O)NCCc3ccccc3)nc12,4,-4,-2,x,0
O=C(c1ccc2c(=O)n3c(nc2c1)CCCCC3)N1CCN(c2ccccc2F)CC1,-5,x,0,5,-2
CCOC(=O)C1=NN(c2ccccc2)C(=O)C1,-10,-9,x,-2,3
O=C(O)c1cc2ncc(-c3[nH]ncc3[N+](=O)[O-])cn2n1,27,9,x,-3,0
c1ccc(-c2nc3cccnc3nc2-c2ccccc2)cc1,-24*,-4,x,2,0
COc1ccccc1-c1cc(C(=O)NC(C)c2ccccc2)no1 (configuration not stated),x,5,-3,x,x
CNC(=O)C[C@H]1CC[C@@H]2[C@H](COC[C@H](O)CN2Cc2ccccc2F)O1,2,x,-2,x,0
O=C(O)Cc1ccc(NC(=O)c2cccc(NC(=O)c3ccco3)c2)cc1,3,-20,x,0,-1
N/C(=N\OC(=O)c1ccccc1Br)c1ccc([N+](=O)[O-])cc1,3,x,50*,7,1
COc1ccc(C(O)c2nc(-c3cc4ccccc4o3)cs2)cc1 (configuration not stated),7,x,19,2,-1
COc1ccc(/C=N\NC(=O)c2ccccc2OC)cc1COc1ccccc1C,13,14,2,1,-1
COCC(=O)Nc1nc2ccc(C)cc2s1,x,49,x,40*,x
COc1ccccc1OCc1ccc(C(=O)Nc2cc(OC)c(OC)c(OC)c2)o1,-22*,x,5,-2,6
COc1cccc(C(=O)N[C@H](C(=O)N2CCC[C@H]2C(=O)NCCc2ccccc2Cl)c2ccccc2)c1,-34*,x,x,-4,x
Cc1ccc(-c2nc3ccc(NS(=O)(=O)c4ccccc4)cc3[nH]2)o1,-32*,50,78*,22,5
Cc1cc(/C=N/NC(=O)c2cccc(F)c2)c(C)n1-c1ccccc1,13,53,x,u,4
COc1ccc(S(=O)(=O)N(C)C[C@@H]2OCCCC[C@H](C)Oc3ccc(N(C)C)cc3C(=O)N([C@H](C)CO)C[C@H]2C)cc1,0,x,2,x,0
c1ccc(-c2cnnc(-c3ccccn3)n2)cc1,x,u,28,u,x
O=c1c(-c2ccc(O)cc2)coc2cc(OC3OC(CO)C(O)C(O)C3O)cc(O)c12 (configuration not stated),8,31,22,u,-12
COCCn1c(C)cc(C(=O)CSc2nc3ccccc3c(=O)n2Cc2ccco2)c1C,1,43,97*,55*,0
SMILES,Ecoli rRNA inh,MITF TRPM1 HTS,esBAF inh,Wnt bcat act,MLL AF4-AF9 inh
O=C(CCc1ccccc1)Nc1ccc2c(c1)OCCO2,x,71,27,16,x
Cc1cc(C(=O)Nc2ccc(Br)cc2)cs1,6,30,x,45*,1
COC(=O)[C@]12CCCCC=C1N(CCc1ccc(OC)c(OC)c1)C(=O)[C@H](CC(=O)N1CCSCC1)C2,-16,x,x,-2,4
Cc1noc(C)c1C(=O)OCC(=O)NCCc1ccc(S(N)(=O)=O)cc1,8,-5,0,-6,-1
N#CC1=C2N=C(N)c3ccccc3N2C2=C(C(=O)CCC2)C1c1ccc(F)cc1 (configuration not stated),-32*,-5,6,-7,-16
COCCCNc1nc2c(c(=O)n(Cc3cccc(Br)c3)c(=O)n2C)n1C,-12,-21,x,-2,4
Cc1ccc(N/C=C(/C#N)c2ccsc2)cc1,x,38,68*,x,x
COc1ccc2cc(CCNC(=O)c3cc4ccccc4o3)c(=O)[nH]c2c1,-4,-20,x,1,-1
